Source: PubChem (National Center for Advancing Translational Sciences (NCATS))
Only some compounds are listed: those with a hit (about 9.2% of all), similar ones and a draw of the others.
ELG1 DNA repair – qHTS screen for small molecules that inhibit ELG1-dependent DNA repair in human embryonic kidney (HEK293T) cells expressing luciferase-tagged ELG1 | HEK293T ELG1-luciferase reporter, luminescence, 16 h; DNA damage induced by 5-fluorouridine | Potency, µM (top dose mostly 46.1 µM), hits mostly inhibitors | 330,000 compounds, 2.3% hits | AID 504467, 2011; also: nearly all actives have a fitted effect of over 55% in size
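Luminescence from the luciferase reporter, measured 30 min after ONE-Glo reagent at room temperature, was the read-out. Beforehand, 2,000 cells per well were exposed for 16 hr at 37 °C to 5-fluorouridine together with compound or vehicle.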
FLuc modulator – qHTS profiling assay for firefly luciferase inhibitor/activator using purifed enzyme and Km concentrations of substrates (counterscreen for miR-21 project). Luciferin 4-monooxygenase (Photinus pyralis), P08659. purified FLuc, Km substrates, luminescence inhibition. Potency, µM (titrated, usually from 57.5 µM), most hits filed as inhibitors. 360,000 compounds, 6.9% hits; also: nearly all actives have a fitted effect of over 55% in size
Target sequence (P08659 whole entry, looked up): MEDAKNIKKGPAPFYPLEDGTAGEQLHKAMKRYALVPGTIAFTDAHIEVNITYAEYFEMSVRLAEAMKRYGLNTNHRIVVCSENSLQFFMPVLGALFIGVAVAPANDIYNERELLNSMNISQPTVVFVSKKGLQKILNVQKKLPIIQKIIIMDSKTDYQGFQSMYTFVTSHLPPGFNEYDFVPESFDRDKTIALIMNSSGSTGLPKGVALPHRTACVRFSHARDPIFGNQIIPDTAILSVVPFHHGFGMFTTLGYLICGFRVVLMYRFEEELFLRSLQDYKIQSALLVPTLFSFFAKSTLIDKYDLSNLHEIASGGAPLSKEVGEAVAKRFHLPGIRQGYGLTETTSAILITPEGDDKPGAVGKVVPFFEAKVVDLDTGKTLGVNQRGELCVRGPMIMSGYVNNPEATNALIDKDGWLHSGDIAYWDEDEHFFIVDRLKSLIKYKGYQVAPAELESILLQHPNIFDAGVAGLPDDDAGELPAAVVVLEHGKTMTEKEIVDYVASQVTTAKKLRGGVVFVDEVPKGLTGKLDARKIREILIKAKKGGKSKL
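Purified P. pyralis luciferase, 10 nM final, with Km-level 10 uM D-luciferin and 10 uM ATP in 50 mM Tris acetate pH 7.5, 10 mM Mg acetate, 0.01% Tween-20, 0.05% BSA; 6-point qHTS titration about 60 µM downward; luminescence read.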
SMN2 splice enh – qHTS Assay for Enhancers of SMN2 Splice Variant Expression | 210,000 compounds, 2.8% hits | HEK293 SMN2-luciferase splicing reporter, luminescence, 30-36 h | Potency, µM (series often up to 46.1 µM), actives largely listed as activators; also: nearly all actives have a fitted effect of over 55% in size
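qHTS luciferase splicing reporter: luminescence rises when SMN2 exon 7 is included in transfected HEK293 cells. Compound exposure lasted 30-36 h at 37C, with 4.5 mM final sodium butyrate as control, followed by a ONE-Glo read.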
ELG1 genotoxic – qHTS screen for small molecules that induce genotoxicity in human embryonic kidney (HEK293T) cells expressing luciferase-tagged ELG1; HEK293T ELG1-luciferase reporter, luminescence, 16 h; Potency, µM (series often up to 46 µM), hits mostly activators; 330,000 compounds, 1.3% hits; AID 504466, 2011; also: nearly all actives have a fitted effect of over 60% in size
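Reporter readout depends on ELG1 protein level, which increases with genetic stress. After 16 hr compound exposure at 37 °C, luciferase activity was quantified using ONE-Glo.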
Rab9 prom act – qHTS Assay for Rab9 Promoter Activators | Huh7 Rab9 promoter-luciferase reporter, luminescence, 24 h | Potency, µM (doses to about 9.22 µM), hits mostly activators | 320,000 compounds, 2.8% hits | AID 485297, 2010; also: nearly all actives have a fitted effect of over 60% in size
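Measured in stably transfected Huh7 cells bearing a Rab9 promoter–luciferase construct: 24 h compound treatment at 37 °C, followed by luminescence detection.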
NPC1 promoter act – qHTS Assay for NPC1 Promoter Activators | 320,000 compounds, 2.4% hits | Huh7 NPC1 promoter luciferase reporter, 24 h | AID 485313, 2010 | Potency, µM (top dose mostly 9.22 µM), hits mostly activators; also: nearly all actives have a fitted effect of over 60% in size
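Luminescence read-out of NPC1 promoter-driven luciferase in stably transfected Huh7 cells; compounds delivered in DMSO and left 24 h at 37C, 5% CO2, qHTS titration format.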
A number is an active result; n = inactive; u = inconclusive; x = no result given. Calls follow the shape of the dose curve; as a rule, active = well fitted curve in the direction sought with a large enough effect; inconclusive = small, poorly fitted or top-dose-only effect, or another doubt; inactive = no such curve, though single readings can be large; an effect the other way counts as inactive or inconclusive.

SMILES | ELG1 DNA repair | FLuc modulator | SMN2 splice enh | ELG1 genotoxic | Rab9 prom act | NPC1 promoter act
Cc1cc(NCCCN2CCOCC2)n2ncc(-c3ccccc3)c2n1 | u | 7.6µM | 16µM | 9.2µM | 0.71µM | 1µM
Cc1ccc(NC(=O)CCC(=O)c2cccs2)cc1 | n | 10.7µM | n | n | n | n
COCCCNC(=O)c1sc2nc(C)c(C(=O)Nc3ccc(C)cc3C)c(-c3ccc(Br)cc3)c2c1N | x | n | n | x | x | x
CC(NC(=O)C(=O)NCCc1c[nH]c2ccccc12)c1ccccc1 (centres undefined) | n | n | x | n | n | n
CCOC(=O)c1sc(NC(=O)c2c(-c3ccccc3)c(-c3ccccc3)nn(C)c2=O)nc1C | x | u | n | x | x | x
Cc1ccc(-c2cc(C(=O)N/N=C/c3c(C)nn(C)c3C)c3ccccc3n2)cc1C | u | 0.6µM | u | u | u | n
CN(C)c1ccc(/C=N/NC(=O)c2cccc(C(=O)N/N=C/c3ccc(N(C)C)cc3)n2)cc1 | n | u | n | n | n | n
COc1ccccc1NC(=O)C(=O)NCCCN1CCCC1=O | u | n | x | n | n | n
CCN1CCN(CCC(=O)Nc2cccc(C)c2)CC1 | n | n | x | n | n | n
COc1cc(OC)c(N(C)S(=O)(=O)c2cccc(C(=O)NC3=NCCS3)c2)cc1Cl | 16µM | n | x | n | n | n
N/C(=N\S(=O)(=O)c1cccs1)c1ccccc1 | n | n | n | n | n | n
COc1ccc(C(=O)N2c3ccccc3C(=O)OC2c2ccc3c(c2)OCO3)cc1 (centres undefined) | u | 19µM | 12.6µM | n | u | u
O=c1c2ccccc2nc2ccc(N3CCOCC3)nn12 | u | 17µM | u | u | u | u
COc1cccc(/C=N/NC(=O)CNC(=O)c2ccc3c(c2)OCCO3)c1O | u | n | n | n | n | n
CC1CCN(c2ccc3nnc(CCC(=O)Nc4ccc(F)cc4)n3n2)CC1 | n | n | x | n | n | n
Cc1cc(C)nc(N2CCCC(C(=O)Nc3ccc4nc(C)c(C)nc4c3)C2)n1 (centres undefined) | 12µM | n | n | n | n | n
CN(C(=O)c1cc(-c2ccccc2)on1)C1CCCCC1 | u | 8.5µM | x | u | 2.8µM | 1.3µM
O=C(C1CCN(S(=O)(=O)c2ccc3c(c2)OCCO3)CC1)N1CCc2ccccc21 | 23µM | n | n | n | n | n
CCOc1ncccc1C(=O)Nc1cc(S(=O)(=O)N(CC)CC)ccc1N1CCOCC1 | 5.2µM | x | x | n | x | x
Cc1cc2c(s1)c1cnn(CC(=O)NCCc3ccccc3)c(=O)c1n2C | n | n | n | n | n | n
O=C(CCNc1cccc(Cl)c1)c1cccs1 | u | u | n | n | n | n
COc1ccc(C)cc1NC(=O)CCn1nc(C)cc1C | x | n | x | x | x | x
O=C(CN1C(=O)S/C(=C/C=C/c2ccccc2)C1=O)Nc1ccc(C(=O)O)cc1 | n | 4.78µM | n | n | n | n
Cc1cc(C)cc(-n2c(C)nc3cc(C(=O)NCc4ccccc4Cl)ccc32)c1 | x | n | x | x | x | x
O=c1oc(-c2ccc(Br)o2)nc2ccccc12 | u | u | u | u | n | n
SMILES | ELG1 DNA repair | FLuc modulator | SMN2 splice enh | ELG1 genotoxic | Rab9 prom act | NPC1 promoter act
CC(=O)O[C@@]1(C(C)=O)CCC2C3C=C(Cl)C4=CC(=O)C5CC5[C@@]4(C)C3CC[C@]21C (some centres undefined) | x | x | n | x | x | x
O=[N+]([O-])c1nn(-c2ccc3c(c2)OCCO3)n(O)c1=NCc1ccc(F)cc1 | u | 4.26µM | 3.98µM | u | 3.55µM | u
COc1ccc([N+](=O)[O-])cc1NC(=O)C1C2C=CC(C2)C1C(=O)O (centres undefined) | u | n | x | n | n | n
O=c1c(Cl)c(Nc2cccc(Cl)c2)cnn1-c1nc2ccccc2s1 | u | 4.8µM | 10µM | u | u | u
COc1cc2ccccc2cc1C(=O)Nc1ccccc1N1CCN(S(C)(=O)=O)CC1 | x | n | n | x | x | x
Cc1cccc(OCc2nnc(NC(=O)c3cccs3)s2)c1 | n | n | n | n | n | n
CCCCCc1ccc(-c2ccc(Br)cc2)nc1 | x | 2.13µM | n | x | x | x
O=C(/C=C/c1ccc2c(c1)OCCO2)c1ccccc1 | u | 0.48µM | x | u | 1µM | 2.8µM
CC[C@]12c3[nH]c4cc(CCC(=O)N(C)C)ccc4c3CCN1C(=O)[C@@H](CC(=O)NC(C)(C)C)C[C@@H]2C(=O)N1CCN(C(=O)C2CC2)CC1 | n | x | x | n | x | x
COc1ccc(NC(=O)c2cccc(N3C(=O)c4ccc(C(=O)Nc5ccc(OC)c(O)c5)cc4C3=O)c2)cc1O | n | n | x | n | n | n
Cc1cccc(N(CC(=O)NCc2ccccc2)S(C)(=O)=O)c1C | x | n | n | x | x | x
Cc1nn(C(=O)CCCC(=O)NCc2ccccc2)c2ccccc12 | n | n | x | n | n | n
Cc1ccsc1C(=O)OCC(=O)NCCC1=CCCCC1 | u | 12µM | n | u | n | n
COc1ccccc1C(=O)NNC(=O)c1ccc(Cl)cc1 | n | 15.1µM | x | n | n | n
C/C=C(\C)C(=O)C[Si](C)(C)c1ccccc1 | x | x | n | x | x | x
Cc1ccc(Nc2cc(C)nn2-c2nc(C)cc(C)n2)cc1 | 15µM | n | n | n | n | n
CC1CCCC(NC(=S)Nc2ccc(SC(F)F)cc2)C1C (centres undefined) | n | u | x | n | n | n
CCc1ccc(Nc2cc(C(=O)NCCCN3CCOCC3)c3ccccc3n2)cc1 | n | 19µM | n | n | n | n
CCOC(=O)c1sc2ccccc2c1S(=O)(=O)N1CCN(c2cccc(C)c2)C(C)C1 (centres undefined) | x | n | x | x | x | x
O=C(c1cc(-c2ccccc2)nc2ccccc12)N1N=C(C(F)F)CC1(O)C(F)F (centres undefined) | n | n | n | n | n | n
Cc1ccc(C(=O)CC(c2cccs2)S(=O)(=O)c2ccc(C)cc2)cc1 (centres undefined) | u | 1.3µM | n | u | u | n
O=C(Nc1ccc(N2CCOCC2)c(Cl)c1)c1cccnc1 | n | u | u | 21µM | n | n
Cc1ccc2nc(-c3ccc(NC(=S)NC(=O)CC(C)C)cc3)sc2c1 | u | 24µM | n | 9.2µM | 1.1µM | 0.56µM
Cc1nn(-c2ccccc2)c(C)c1/C=N/NC(=O)c1ccccc1NS(=O)(=O)c1cccs1 | n | 10.7µM | n | n | n | n
Cc1cc(NC(=O)/C=C/c2ccccc2Cl)no1 | u | u | u | n | 2.8µM | 2.8µM
CCOc1ncccc1C(=O)OCC(=O)Nc1cc(C(C)(C)C)ccc1OC | u | x | x | n | x | x
c1ccc(N2CCN(c3ncnc4sc5c(c34)CCC5)CC2)cc1 | 16µM | n | n | n | n | n
COc1ccc(C)cc1NC(=O)Cn1nc(N2CCN(c3ccccc3OC)CC2)ccc1=O | x | n | x | x | x | x
